WRN helicase inh: qHTS for Inhibitors of WRN Helicase | Bifunctional 3'-5' exonuclease/ATP-dependent helicase WRN (Homo sapiens), Q14191 | WRN helicase unwinding, fluorescent forked duplex, kinetic | Potency, µM (top dose mostly 114 µM), hits mostly inhibitors | 360,000 compounds, 0.46% hits | AID 651768, 2012; also: nearly all actives have a fitted effect of over 55% in size
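WRN at 20 nM final was preincubated with compound for 15 min at room temperature; reaction started with 100 nM forked duplex oligonucleotide carrying fluorophore and quencher plus 2 mM ATP (final). Unwinding followed kinetically by red fluorescence (ex 525/em 598 nm).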
L3MBTL1 block: qHTS Assay for the Inhibitors of L3MBTL1 | AlphaScreen L3MBTL1–H3K9me1 peptide binding | Potency, µM (doses to about 57.1 µM), most hits filed as inhibitors | 230,000 compounds, 0.66% hits | AID 485360, 2010; also: nearly all actives have a fitted effect of over 60% in size
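AlphaScreen assay: L3MBTL1 (50 nM final) was preincubated 30 min at room temperature with biotinylated H3(1-15)K9me1 peptide (75 nM final), then 30 min with library compounds; streptavidin donor and nickel chelate acceptor beads (10 ug/mL final) added, 30 min dark.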
Pol eta inh-1: qHTS for Inhibitors of Polymerase Eta. Potency, µM (series often up to 114 µM), actives largely listed as inhibitors. 390,000 compounds, 1.2% hits. DNA polymerase eta (Homo sapiens), Q9Y253. recombinant Pol eta, fluorescent DNA replication assay
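Fluorescent replication assay: 50 nM final substrate added after a 15 min room-temperature compound preincubation with 10 nM enzyme. Signal taken at 0 min and again at 10 min.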
POLI inh: qHTS for Inhibitors of Polymerase Iota; DNA polymerase iota (Homo sapiens), Q9UNA4; Pol iota fluorescent replication assay, 10 min; Potency, µM (titrated, usually from 115 µM), most hits filed as inhibitors; 390,000 compounds, 1% hits; AID 588590, 2011
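Fluorescent replication assay read twice, at 0 min and 10 min after adding 50 nM (final) substrate. Enzyme (10 nM) and compounds were first incubated 15 min at room temperature; enzyme-free buffer wells were negative controls.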
Pol beta inh: qHTS Assay for Inhibitors of DNA Polymerase Beta; P06746; Pol beta primer extension/strand displacement, fluorescence kinetic; Potency, µM (top dose mostly 114 µM), most hits filed as inhibitors; 340,000 compounds, 1.3% hits
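Preincubation: enzyme (10 nM) with compound, 15 min, RT. Reaction: substrate added to 50 nM final. Reads: 0 and 10 min. Analysis: normalized, Hill fit.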
Pol kappa inh-1: qHTS for Inhibitors of Polymerase Kappa. DNA polymerase kappa (Homo sapiens), Q9UBT6. purified Pol kappa, fluorescent DNA synthesis assay, 10 min. Potency, µM (doses to about 107 µM), usual class: inhibitors. 400,000 compounds, 0.53% hits
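Here, compound and 10 nM enzyme are combined for 15 min at room temperature; adding 50 nM substrate (final) starts DNA synthesis, tracked by fluorescence at 0 and 10 min against buffer-only wells.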
GALK inh confirm: Confirmation Assay for Inhibitors of Human Galactokinase (GALK); Potency, µM (titrated, usually from 115 µM), most hits filed as inhibitors; 150 compounds, 70% hits; AID 2015, 2009; shares compounds with Pol eta inh-1; purified GALK, Kinase-Glo ATP depletion luminescence
GALK redox cs: Confirmatory Assay for Inhibitors of Human Galactokinase (GALK): Phenol-HRP redox assay counterscreen. shares compounds with Pol eta inh-1. Phenol red-HRP H2O2 redox cycling, absorbance 600 nm. AID 2035, 2009. 150 compounds, 40% hits. Potency, µM (series often up to 115 µM), most hits filed as inhibitors
HEK293 viability: Secondary Assay for Inhibitors of Human Galactokinase (GALK): HEK-293 Cell Viability Assay | shares compounds with Pol eta inh-1 | HEK-293 viability, ATP luminescence (CellTiter-Glo), 24/48 h | Potency, µM (highest dose often 46.1 µM), most hits filed as inhibitors | 170 compounds, 10% hits
Pol kappa inh-2: qHTS for Inhibitors of Polymerase Kappa: Confirmatory Assay for Cherry-picked Compounds | 920 compounds, 76% hits | shares compounds with Pol eta inh-1 | purified Pol-kappa, fluorescent strand-displacement substrate | Potency, µM, usual class: inhibitors
Pol eta inh-2: qHTS for Inhibitors of Polymerase Eta: Confirmatory Assay for Cherry-picked Compounds | Potency, µM, actives largely listed as inhibitors | Pol eta primer extension, TAMRA/BHQ fluorescence, 10 min | 2,600 compounds, 64% hits | AID 720502, 2013 | shares compounds with Pol eta inh-1
A number is an active result; . = inactive; ? = inconclusive; / = no result given; [ ] = dose if it differs, or a comment. Compounds with a hit are over-represented: about 2.5% of the library has one in this group of screens. Calls follow the shape of the dose curve; as a rule, active = well fitted curve in the direction sought with a large enough effect; inconclusive = small, poorly fitted or top-dose-only effect, or another doubt; inactive = no such curve, though single readings can be large; an effect the other way counts as inactive or inconclusive.

SMILES | WRN helicase inh | L3MBTL1 block | Pol eta inh-1 | POLI inh | Pol beta inh | Pol kappa inh-1 | others
C[C@H](CO)N1C[C@H](C)[C@@H](CN(C)S(=O)(=O)c2cn(C)cn2)Oc2ccc(NC(=O)Cn3cnnn3)cc2C1=O | . | . | . | . | / | .
Cc1nnc(N2CCC(C(=O)NCc3cccc(Cl)c3)CC2)c2nn(-c3ccccc3)c(C)c12 | / | / | . | ? | . | .
COc1cc2cc3c(N)c(C(=O)Nc4sc(C)c(C)c4C#N)sc3nc2cc1OC | ? | 3.16µM | 28.2µM | 7.94µM | 7.94µM | 31.6µM | Pol eta inh-2=30.1
O=C(OCC(=O)N1CCCC1=O)c1nc(Cl)c(Cl)c(Cl)c1Cl | .[11.6 µM] | / | 56.2µM | ? | ? | ? | Pol eta inh-2=?
CO[C@@]1(NC(=O)CSCC#N)C(=O)N2C(C(=O)O)=C(CSc3nnnn3C)CSC21 (stereo not given in full) | / | / | / | / | / | .
CC1=C(C(=O)OCC(Cl)(Cl)Cl)N2C(=O)C(NC(=O)Cc3ccccc3)C2SC1 (stereo not given) | . | ? | . | . | . | .
C/C(=N\Nc1cccc(C(F)(F)F)c1)c1ccc(O)cc1 | . | . | . | . | . | .
COc1ccc(NS(=O)(=O)c2ccc(O)c(NC(=O)c3ccc(S(=O)(=O)N4CCCC4)cc3)c2)cc1 | . | . | ? | . | . | .
CCOc1ccc2nc(S(=O)(=O)NC(=O)C3(C)CCN3C(=O)c3cccc(F)c3)sc2c1 (stereo not given) | . | / | / | / | / | /
CCOC(=O)N/N=C/c1cc(OC)c(O)c(OC)c1 | . | . | . | . | ? | .
Cc1ccc(C)c(CN2C(=O)CSc3ccc(C(=O)NCCN4CCOCC4)cc32)c1 | . | / | . | . | . | . | GALK inh confirm=.;GALK redox cs=.;HEK293 viability=.
COc1cc(CNCc2ccc(SC)cc2)cc(OC)c1 | . | . | . | . | . | .
COc1ccc(-c2nc(N)n(C(=O)c3ccc(C)cc3)n2)cc1 | . | . | . | . | . | .
COc1ccc(NC(=O)C2CCN(S(=O)(=O)c3c(C)noc3/C=C/c3cccs3)CC2)cc1 | / | / | . | . | . | .
Cc1snc(S(=O)(=O)/C(C#N)=N/Nc2cccc(C(F)(F)F)c2)c1C#N | . | / | . | . | . | . | GALK inh confirm=24µM;GALK redox cs=.;HEK293 viability=.
N#C/C(=C\c1ccncc1)c1nc2ccccc2[nH]1 | . | . | . | . | . | .
CNC[C@H]1OCCCC[C@H](C)Oc2ccc(NC(=O)CCCN(C)C)cc2C(=O)N([C@H](C)CO)C[C@@H]1C | . | / | . | / | / | /
COc1cc(/C=N\NC(=O)c2ccc(-c3ccccc3)cc2)ccc1OCC(N)=O | . | / | . | . | . | .
CCOc1ccc(-n2c(=O)c3ccccc3c3ccccc3c2=O)cc1 | ? | . | . | . | . | .
Cc1ccc(C(=O)Nc2nc(-c3ccco3)c(-c3ccco3)s2)o1 | ? | ? | 14.1µM | ? | / | . | Pol kappa inh-2=15;Pol eta inh-2=60.1
CC(=O)COC(=O)C1CCN(S(=O)(=O)c2cc([N+](=O)[O-])ccc2Cl)CC1 | .[11.6 µM] | 28.2µM | 31.6µM | ? | 28.2µM | ? | Pol eta inh-2=?
CCOc1cc(/C=C2/C(=N)N3C(=NC2=O)SN=C3S(C)(=O)=O)ccc1OS(=O)(=O)c1ccccc1 | . | / | 79.4µM | ? | ? | . | GALK inh confirm=33.5µM;GALK redox cs=.;HEK293 viability=.
CC(C)n1cc(/C=C2/NC(=O)NC2=O)c2ccccc21 | . | . | . | . | . | .
O=C1CC(N2CCN(Cc3ccc4c(c3)OCO4)CC2)C(=O)N1CCc1ccccc1 (stereo not given) | . | .[11.4 µM] | . | . | . | .
Cc1ccc(N=C2NC(=O)/C(=C/C=C/c3ccco3)S2)cc1 | 35µM | ? | 10µM | 3.2µM | 22µM | 20µM | Pol eta inh-2=67
Cc1ccccc1-c1cnc(C(O)c2ccc(-c3ccccc3)cc2)[nH]1 (stereo not given) | . | / | / | / | / | /
CO[C@@]1(NC(=O)C2SC(=C(C(N)=O)C(=O)O)S2)C(=O)N2C(C(=O)O)=C(CSc3nnnn3C)CS[C@@H]21 (stereo not given in full) | .[11.6 µM] | 7.9µM | . | 11µM | / | 45µM | Pol eta inh-2=30
O=C1CCCC2=C1C1(CCC1)N=C(Nc1nc3ccccc3o1)N2 | / | / | / | / | / | / | HEK293 viability=.
Cc1c(C(=O)O)cccc1-c1ccc(C=O)o1 | . | ? | 5.01µM | ? | 28.2µM | ? | Pol eta inh-2=84.9
O=C1NC[C@@H](CCCCN2C[C@H](Cc3ccc(O)cc3)N(CC3CCCCC3)C(=O)C2=O)N(CC2CCCCC2)C1=O | . | / | / | / | / | /

Source: PubChem
